The results in this text go back to PubChem BioAssay (EPA / NIEHS).

In general, AC50 refers to the concentration giving half of the maximal activity seen.

Holding throughout (details): mRNA level, 48 h; actives raise or lower the signal
Read-out in assay [1]: ATP-citrate lyase (ACLY), ACLY (gene 47)
The experiment in a line: LTEA_HepaRG_ACLY: Life Technologies and Expression Analysis (LTEA) Assay for ATP-citrate lyase (ACLY) using HepaRG (AID 2283466). A digest of the protocol: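 Differentiated HepaRG cells exposed 48 h in serum-free induction medium to eight half-log concentrations up to 100 uM in 0.5% DMSO, duplicates. Transcript measured by Fluidigm TaqMan qRT-PCR, normalized to ACTB, GAPDH, POLR2A; bidirectional fit versus DMSO.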

Read-out in assay [2]: Peroxisomal acyl-coenzyme A oxidase 1 (ACOX1) gene, ACOX1 (gene 51)
As to the kind of experiment: LTEA_HepaRG_ACOX1: Life Technologies and Expression Analysis (LTEA) Assay for Peroxisomal acyl-coenzyme A oxidase 1 (ACOX1) gene using HepaRG (AID 2283467). The essentials: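 HepaRG cells, plated 48 h then switched to serum-free induction medium, were exposed in duplicate for 48 h to 8-point half-log concentrations up to 100 uM in 0.5% DMSO. ACOX1 mRNA was measured by qRT-PCR, normalized to ACTB/GAPDH/POLR2A, and fitted bidirectionally versus DMSO.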

Read-out in assay [3]: Alkaline Phosphatase, Placental (ALPP) gene, ALPP (gene 250)
As to the kind of experiment: LTEA_HepaRG_ALPP: Life Technologies and Expression Analysis (LTEA) Assay for Alkaline Phosphatase, Placental (ALPP) gene using HepaRG (AID 2283468).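 As to AC50: differentiated human HepaRG liver cells in serum-free induction medium.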 A digest of the protocol: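 Expression of ALPP was quantified by qRT-PCR against three housekeeping genes in human HepaRG cultures treated for 48 h with an eight-point concentration series up to 100 uM. Activity in either direction was fitted relative to 0.5% DMSO.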

Read-out in assay [4]: Bcl-2 (BAD) gene, BAD (gene 572)
The experiment in a line: LTEA_HepaRG_BAD: Life Technologies and Expression Analysis (LTEA) Assay for Bcl-2 (BAD) gene using HepaRG (AID 2283469). A digest of the protocol:
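Differentiated HepaRG cells were exposed in duplicate in 0.5% DMSO for 48 h to eight-point half-log concentrations up to 100 uM. BAD mRNA was measured by Fluidigm TaqMan qRT-PCR, normalized to ACTB, GAPDH and POLR2A, and fitted bidirectionally against DMSO.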

Read-out in assay [5]: Bcl-2 (BAX) gene, BAX (gene 581)
As to the kind of experiment: LTEA_HepaRG_BAX: Life Technologies and Expression Analysis (LTEA) Assay for Bcl-2 (BAX) gene using HepaRG (AID 2283470). A digest of the protocol: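 HepaRG (human liver), 48 h exposure, duplicate wells. 8-pt curve, half-log from 100 uM, 0.5% DMSO. BAX transcript by TaqMan qRT-PCR; ACTB/GAPDH/POLR2A normalization; gain or loss vs DMSO baseline.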

Read-out in assay [6]: adenosine kinase (ADK) gene, ADK (gene 132)
The experiment in a line: LTEA_HepaRG_ADK: Life Technologies and Expression Analysis (LTEA) Assay for adenosine kinase (ADK) gene using HepaRG (AID 2283471). The essentials:
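HepaRG (human liver), 48 h chemical exposure, 8-pt half-log series, top 100 uM, 0.5% DMSO vehicle. Readout: ADK mRNA by qRT-PCR vs housekeeping genes; bidirectional curve fit relative to DMSO baseline.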

Read-out in assay [7]: Alpha-fetoprotein (AFP) gene, AFP (gene 174)
As to the kind of experiment: LTEA_HepaRG_AFP: Life Technologies and Expression Analysis (LTEA) Assay for Alpha-fetoprotein (AFP) gene using HepaRG (AID 2283472). A digest of the protocol: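 HepaRG, single lot; 48 h post-plating -> serum-free induction medium; cpd 8-pt, 100 uM top, half-log, 0.5% DMSO, duplicate, 48 h. RNA -> qRT-PCR AFP, norm ACTB/GAPDH/POLR2A. Bidirectional fit vs DMSO.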

Read-out in assay [8]: BCL2L11 (gene 10018)
The experiment in a line: LTEA_HepaRG_BCL2L11: Life Technologies and Expression Analysis (LTEA) Assay for Bcl-2 (BCL2L11) gene using HepaRG (AID 2283473). The essentials:
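Cells were plated, cultured 48 h, switched to serum-free induction medium, then dosed in duplicate for 48 h at eight half-log concentrations up to 100 uM. Lysates underwent RNA isolation and TaqMan qRT-PCR; gain or loss versus DMSO was fitted.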

Read-out in assay [9]: Apolipoprotein A-V (APOA5) gene, APOA5 (gene 116519)
The experiment in a line: LTEA_HepaRG_APOA5: Life Technologies and Expression Analysis (LTEA) Assay for Apolipoprotein A-V (APOA5) gene using HepaRG (AID 2283474). The essentials:
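Human liver HepaRG cells are treated 48 h with test chemicals (100 uM top, half-log dilutions, 0.5% DMSO). APOA5 mRNA induction or loss is measured by qRT-PCR relative to vehicle.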

Read-out in assay [10]: Apoptosis regulator Bcl-2 (Homo sapiens) (UniProt P10415)
The experiment in a line: LTEA_HepaRG_BCL2: Life Technologies and Expression Analysis (LTEA) Assay for Bcl-2 gene using HepaRG (AID 2283475). A digest of the protocol:
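HepaRG, plated 48 h then switched to serum-free induction medium; dosed 48 h, 8 conc. (max 100 uM, half-log steps), duplicate, 0.5% DMSO. Lysis in RLT, RNA isolated, TaqMan qRT-PCR for BCL2; ACTB/GAPDH/POLR2A normalisation; bidirectional fit vs DMSO.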

Calls of active or inactive are those of the source. The calls were made as follows: active = hit-call score of the fitted dose curve at least 0.9, where 1 is the maximum; inactive = score below 0.9.

Apoptosis regulator Bcl-2 (Homo sapiens), sequence (P10415 whole entry, looked up): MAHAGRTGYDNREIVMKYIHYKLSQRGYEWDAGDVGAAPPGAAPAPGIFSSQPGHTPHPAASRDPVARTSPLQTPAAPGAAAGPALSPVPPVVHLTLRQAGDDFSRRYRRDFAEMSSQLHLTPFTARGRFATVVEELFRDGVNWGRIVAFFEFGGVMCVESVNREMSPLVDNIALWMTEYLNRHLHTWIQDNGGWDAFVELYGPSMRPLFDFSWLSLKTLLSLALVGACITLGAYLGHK

Take `CCNC(=O)NC(=O)C(C#N)=NOC`: the molecule was classed as inactive in [1], in assay [2], in assay [3], in assay [4], in [5] and in assay [6]. Also, the call in assay [8], in assay [9] and in assay [10] was inactive. The AC50 in assay [7] was 75.6 µM (active).
As for `CNC(=O)N(C)c1nnc(C(C)(C)C)s1`, the molecule was classed as inactive in [1], in assay [2], in [3], in [4], in assay [5] and in [6]. The call in assay [7], in assay [8], in [9] and in assay [10] was inactive.
Consider `O=C(O)c1c(Cl)ccc2cc(Cl)cnc12`, for which the result in assay [1], in assay [2], in [3], in assay [4], in [5] and in assay [6] was inactive. The call in [7], in [8], in assay [9] and in assay [10] was inactive.
As to `CCCC(=NOCC)C1=C(O)CC(CC(C)SCC)CC1=O` (stereo not drawn), the molecule was called inactive in [1], in assay [2], in assay [3], in [4], in assay [5] and in assay [6]. Moreover, the outcome in assay [7], in assay [8], in [9] and in [10] was inactive.
For the molecule `CCN(CC)c1nc(C)cc(OP(=S)(OC)OC)n1`, the molecule was called inactive in [1], in assay [2], in assay [3], in [4], in assay [5] and in assay [6]. In addition, the outcome in [7], in assay [8], in [9] and in assay [10] was inactive.
As to `COc1ccc(-c2ccccc2)cc1NNC(=O)OC(C)C`, the molecule was classed as inactive in [1], in assay [2], in assay [3], in assay [4], in assay [5] and in [6]. The outcome in [7], in assay [8], in assay [9] and in [10] was inactive.
As for `Cc1nc(N(C)C)nc(OC(=O)N(C)C)c1C`, the outcome in [1], in assay [2], in [3], in assay [4], in assay [5] and in assay [6] was inactive. Also, the outcome in assay [7], in assay [8], in assay [9] and in assay [10] was inactive.
With `Clc1nc(Cl)nc(Nc2ccccc2Cl)n1`, the outcome in [1], in [2], in assay [3], in [4], in assay [5] and in assay [6] was inactive. Also, the outcome in [7], in assay [8], in assay [9] and in [10] was inactive.
Consider `COC(=O)NC(=S)Nc1ccccc1NC(=S)NC(=O)OC`, for which the call in assay [1], in assay [2], in assay [3], in [4], in assay [5] and in assay [6] was inactive. Moreover, the molecule was called inactive in assay [7], in assay [8], in assay [9] and in [10].
Consider `CC(C)NC(=O)N1CC(=O)N(c2cc(Cl)cc(Cl)c2)C1=O`, for which the call in assay [1], in assay [3], in assay [4], in assay [5], in [6] and in assay [8] was inactive. In addition, the outcome in assay [10] was inactive. The results for the AC50 in assay [2], in assay [7] and in [9] were 14.4 µM (active), 13.2 µM (active) and 22.7 µM (active), respectively.
Consider `CSC(=O)c1c(C(F)F)nc(C(F)(F)F)c(C(=O)SC)c1CC(C)C`, for which the half-maximal activity concentration (AC50) in assay [1] was 77.9 µM (active); in [3] it was 49.8 µM (active); in assay [7], 49.8 µM (active); in assay [10], 49.8 µM (active). Besides, the result in assay [2], in assay [4], in [5], in assay [6], in assay [8] and in assay [9] was inactive.
`O=C1C2CC=CCC2C(=O)N1SC(Cl)(Cl)Cl` (stereo not drawn): the result in assay [1], in assay [2], in [4], in assay [5], in [6] and in [7] was inactive. Besides, the molecule was called inactive in assay [8], in [9] and in assay [10]. In [3], the AC50 was 10.8 µM (active).
For `CCOC(=O)C(C)OC(=O)c1cc(Oc2ccc(C(F)(F)F)cc2Cl)ccc1[N+](=O)[O-]` (stereo not drawn), the results for the AC50 in assay [1], in assay [2] and in assay [7] were 50 µM (active), 2.11 µM (active) and 50 µM (active), respectively. For the same molecule, the call in [4], in [5], in [6], in [8], in assay [9] and in assay [10] was inactive.
As to `CCNP(=S)(OC)O/C(C)=C/C(=O)OC(C)C` (stereo not drawn), in assay [1], the AC50 is 67 µM (active). Also, the molecule was classed as inactive in assay [2], in [4], in assay [5], in assay [6], in assay [7] and in assay [8]. Further, the result in assay [9] and in assay [10] was inactive.
As for `CC(C)(C)C(=O)C(Oc1ccc(Cl)cc1)n1cncn1` (stereo not drawn), the AC50 in assay [1] is 66.5 µM (active). Besides, the call in [2], in assay [3], in assay [4], in assay [5], in assay [6] and in assay [7] was inactive. Further, the molecule was classed as inactive in assay [8], in assay [9] and in assay [10].
As to `CC(C)=CC1C(C(=O)OCc2coc(Cc3ccccc3)c2)C1(C)C` (stereo not drawn), the molecule was called inactive in assay [1], in assay [2], in assay [3], in [4], in assay [5] and in assay [6]. The result in [7], in [8], in assay [9] and in assay [10] was inactive.
Regarding `Cc1ccc(N=CN(C)C=Nc2ccc(C)cc2C)c(C)c1`, the outcome in [1], in assay [2], in assay [3], in assay [4], in assay [5] and in assay [6] was inactive. For the same molecule, the molecule was classed as inactive in assay [7], in assay [8], in [9] and in assay [10].
